# Where “and” joins values, the source holds several entries; their conditions need not be identical. Equal values may be shown once. Results with a measured potency or affinity are listed apart.
# Legend:
# Staphylococcus aureus = details: Concentration 32 ug.mL-1, ASSAY_TEST Inhibition of Bacterial Growth, detection method Absorption (OD600), MEDIA CAMHB, plate type 384well, NBS, CORNING #3640, time 18 hr
# Escherichia coli = details: Concentration 32 ug.mL-1, ASSAY_TEST Inhibition of Bacterial Growth, detection method Absorption (OD600), MEDIA CAMHB, plate type 384well, NBS, CORNING #3640, time 18 hr
smiles,measurement,setting,value
Nc1c2c(nc3ccc([N+](=O)[O-])cc13)CCCC2,Inhibition,Staphylococcus aureus,53.1%
same,Inhibition,Escherichia coli,1.31%
C#CCN(C)Cc1cc2cc(OCc3ccc(OC)c4ncccc34)ccc2n1C,Inhibition,Staphylococcus aureus,3.95%
same,Inhibition,Escherichia coli,-18.67%
Cn1cc(C(=O)NN)c2ccccc21,Inhibition,Staphylococcus aureus,4.01%
same,Inhibition,Escherichia coli,20.35%
Cn1ccnc1C1c2c(nc3c(c2N)CCC3)Oc2ccc3ccccc3c21 (centres undefined),Inhibition,Staphylococcus aureus,25.1%
same,Inhibition,Escherichia coli,-9.44%
Cc1cnc2ccc(Cl)cn12,Inhibition,Staphylococcus aureus,9.7%
same,Inhibition,Escherichia coli,8.76%
CCOC(=O)c1cc2cc(OC(=O)Oc3ccc([N+](=O)[O-])cc3)ccc2[nH]1,Inhibition,Staphylococcus aureus,13.73%
same,Inhibition,Escherichia coli,-33.4%
CC1CC(=O)Nc2c1c(Cl)nc1nc3c(c(N)c21)CCCC3 (centres undefined),Inhibition,Staphylococcus aureus,34.68%
same,Inhibition,Escherichia coli,-17.09%
N#Cc1c(Cl)nc(NC2CCN(Cc3ccccc3)CC2)c(C#N)c1-c1ccccc1,Inhibition,Staphylococcus aureus,-0.92%
same,Inhibition,Escherichia coli,-18.84%
NC(=O)c1cc2cc(OCc3ccccc3)ccc2[nH]1,Inhibition,Staphylococcus aureus,21.34%
same,Inhibition,Escherichia coli,-8.75%
NC1(C(=O)O)CC1c1ccc2c(c1)OCO2 (centres undefined),Inhibition,Staphylococcus aureus,-7.05%
same,Inhibition,Escherichia coli,-7.79%
Cc1[nH]c2ccc(OCc3ccccc3)cc2c1C(=O)NN,Inhibition,Staphylococcus aureus,3.15%
same,Inhibition,Escherichia coli,-5.77%
C#CCN(C)Cc1cc2cc(OCCCC3CCN(Cc4ccc(C#N)cc4)CC3)ccc2n1C,Inhibition,Staphylococcus aureus,8.98%
same,Inhibition,Escherichia coli,-18.18%
CCOC(=O)C1=C(C)OC(N)=C(C#N)C1c1ccc(OC)c(OC)c1 (centres undefined),Inhibition,Staphylococcus aureus,21.72%
same,Inhibition,Escherichia coli,-10.4%
C#CCN(C)c1nc(NCC2CCN(Cc3ccccc3)CC2)c(C#N)c(-c2ccccc2)c1C#N.Cl,Inhibition,Staphylococcus aureus,36.49%
same,Inhibition,Escherichia coli,-7.12%
COC(=O)C(NC(=O)c1ccccc1)=C(C)c1ccccc1,Inhibition,Staphylococcus aureus,11.03%
same,Inhibition,Escherichia coli,2.63%
N#Cc1c(N)nc2c(c1-c1ccccc1)CN(Cc1ccccc1)CC2,Inhibition,Staphylococcus aureus,12.81%
same,Inhibition,Escherichia coli,10.61%
COc1ccc(C2c3c(nc4c(c3N)CCCC4)Oc3ccc4ccccc4c32)cc1OC (centres undefined),Inhibition,Staphylococcus aureus,3.78%
same,Inhibition,Escherichia coli,13.42%
Cl.Cl.Cn1c(CNc2ccccc2)cc2cc(OCCCC3CCN(Cc4ccccc4)CC3)ccc21,Inhibition,Staphylococcus aureus,21.22%
same,Inhibition,Escherichia coli,-8.49%
N#CC1=C(Cl)Oc2c(ccc3ccccc23)C1c1ccccc1[N+](=O)[O-] (centres undefined),Inhibition,Staphylococcus aureus,15.73%
same,Inhibition,Escherichia coli,-14.23%
CS(=O)(=O)O[C@H]1CC[C@H](OS(C)(=O)=O)CC1,Inhibition,Staphylococcus aureus,29.12%
same,Inhibition,Escherichia coli,-5.59%
N#Cc1cc2c(N)c3c(nc2nc1Cl)CCCC3,Inhibition,Staphylococcus aureus,35.71%
same,Inhibition,Escherichia coli,-0.19%
CC#CCN(Cc1ccccc1)c1nc(N)c(C#N)cc1C#N,Inhibition,Staphylococcus aureus,14.89%
same,Inhibition,Escherichia coli,-4.77%
C#CCN(C)Cc1cc2cc(OCOc3ccc4c(c3)cc(CN(C)CC#C)n4C)ccc2n1C,Inhibition,Staphylococcus aureus,15.95%
same,Inhibition,Escherichia coli,-10.88%
CC(=O)Oc1cccc(C=C2N=C(c3ccccc3)OC2=O)c1,Inhibition,Staphylococcus aureus,11%
same,Inhibition,Escherichia coli,13.2%
N#CC1=C(N)Oc2ccc3ccccc3c2C1c1ccc(O)cc1 (centres undefined),Inhibition,Staphylococcus aureus,42.7%
same,Inhibition,Escherichia coli,-6.77%
N#Cc1c(N)nc(N2CCC(Cc3ccccc3)CC2)c(C#N)c1-c1ccccc1,Inhibition,Staphylococcus aureus,8.01%
same,Inhibition,Escherichia coli,-15.68%
N#CC1=C(N)NC(=O)CC1c1ccccc1 (centres undefined),Inhibition,Staphylococcus aureus,34.44%
same,Inhibition,Escherichia coli,4.14%
CC(=O)Nc1nn(C)c2nc3nc4c(c(N)c3cc12)CCCC4,Inhibition,Staphylococcus aureus; 32 ug/mL,26.15% and 21.32%
same,Inhibition,Escherichia coli; 32 ug/mL,-7.37% and -4.67%
O=C(N/N=C/c1cccc(Cl)c1)c1cc2ccccc2[nH]1,Inhibition,Staphylococcus aureus,-16.68%
same,Inhibition,Escherichia coli,-12.27%
Cc1nc(Nc2ccccc2)c2cnn(-c3ccccc3)c2n1,Inhibition,Staphylococcus aureus,6.87%
same,Inhibition,Escherichia coli,6.44%
CCOC(=O)/C(=C\c1ccccc1)C(=O)c1ccccc1,Inhibition,Staphylococcus aureus,9.55%
same,Inhibition,Escherichia coli,10.95%
CCOC(=O)c1c(C)nc2nc3c(c(N)c2c1-c1ccc(OC)cc1)CCCCCC3,Inhibition,Staphylococcus aureus,3.19%
same,Inhibition,Escherichia coli,-20.4%
N#CC1=C(N)Oc2ccc3ccccc3c2C1c1ccccc1[N+](=O)[O-] (centres undefined),Inhibition,Staphylococcus aureus,40.78%
same,Inhibition,Escherichia coli,-6.45%
CCOC(=O)C1=C(C)Nc2nc3c(c(N)c2C1c1ccc([N+](=O)[O-])cc1)CCCC3.Cl (centres undefined),Inhibition,Staphylococcus aureus,34.25%
same,Inhibition,Escherichia coli,-22.43%
COc1[nH]c(=O)ccc1C#N,Inhibition,Staphylococcus aureus,31.13%
same,Inhibition,Escherichia coli,-5.91%
CNC(=O)c1cc2cc(OC)ccc2[nH]1,Inhibition,Staphylococcus aureus,5.66%
same,Inhibition,Escherichia coli,-0.98%
COc1ccc(C2c3c(nc4c(c3N)CCCC4)Oc3ccc4ccccc4c32)c(OC)c1 (centres undefined),Inhibition,Staphylococcus aureus,15.3%
same,Inhibition,Escherichia coli,3.89%
